# Bioassay records (PubChem)
# Shn3 inh set2: inhibitors of Schnurri-3 3'UTR reporter in osteoblasts | Clone20 osteoblast Shn3 3'UTR firefly luciferase, 24 h | inhibition, % at 12.5 µM | 360,000 compounds, 0.52% hits | AID 588674;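 active = mean inhibition of at least 75% with every replicate also reaching 75%; inconclusive = mean inhibition at least 75% but some replicate below; inactive = mean inhibition below 75%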;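 note: 0% = median of neutral control wells and 100% = pilot-screen positive control compound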
# KKLEB cytotox: counter-screen for CF NF-kB inhibitors: cytotoxicity; KKLEB CF airway cells viability, ATPlite luminescence, overnight; active compounds read low; cells stimulated with P. aeruginosa culture filtrate; activity change (cytotoxicity), % at 5 µM; 360,000 compounds, 0.36% hits;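 active = corrected activity change at or below -50% at 5 µM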
# Peg3 prom inh: reduces Peg3 promoter-driven luciferase expression in HeLa; HeLa PEG-Prom luciferase reporter, luminescence, overnight; inhibition, % at 20 µM; 360,000 compounds, 1.7% hits; AID 588405;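 active = inhibition of at least 50% at 20 µM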
# TRPM1 prom inh: MITF TRPM1 promoter inhibition in SK-MEL-5 cells | SK-MEL-5 TRPM1 promoter luciferase, 24 h | inhibition, % at 12.5 µM | 330,000 compounds, 0.83% hits | AID 488899;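 active = mean inhibition across replicates of 60% or more, whatever share of single replicates reaches that level; inconclusive = some that reach 60%, reason not given; inactive = mean inhibition across replicates below 60%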
# HIF-2a block: inhibitors of HIF-2a | AID 624352 | 786-0 RCC cells HIF-2a reporter, luciferase luminescence, overnight | 360,000 compounds, 0.72% hits | inhibition, % at 18.8 µM;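 active = inhibition of the luminescence signal of 40% or more relative to plate controls, in a single-dose primary screen at 18.75 µM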
# CF NFkB inh: blocks PAF-induced NF-kB reporter in cystic fibrosis cells | KKLEB NF-kB-GFP reporter, GFP fluorescence overnight | inhibition, % at 5 µM | 360,000 compounds, 0.86% hits | AID 588850;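 active = at least 50% inhibition at 5 µM, scaled per plate between neutral and stimulator controls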;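 note: PAF is a Pseudomonas aeruginosa culture filtrate used as stimulus; plate controls were PAF-stimulated DMSO wells for no effect and unstimulated DMSO wells for full effect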
# * = called active by the depositor; ? = inconclusive; . = not tested or not shown. This is a sample that favours compounds with a hit; in the whole collection about 2.8% have one here.
SMILES,Shn3 inh set2,KKLEB cytotox,Peg3 prom inh,TRPM1 prom inh,HIF-2a block,CF NFkB inh
CC(C)CN(C(=O)COC(=O)c1cccs1)c1c(N)n(Cc2ccccc2)c(=O)[nH]c1=O,2,-9,9,.,12,28
CN(C)CCCn1c(SCC(=O)Nc2nc(-c3cccc(Br)c3)cs2)nc2ccccc2c1=O,-53,-20,104*,63*,-32,6
CCN1CCN(S(=O)(=O)c2ccc(Cl)c(C(=O)N(C)Cc3cccs3)c2)CC1,-6,-52*,3,-9,8,7
COc1ccc2nc(C)cc(SCC(=O)N/N=C/c3cccc4ccccc34)c2c1,21,-42,60*,?,-7,45
Cc1cc(F)ccc1S(=O)(=O)N1CCCOC1CNC(=O)C(=O)NCc1ccncc1 (stereo not given),3,15,3,13,15,-11
C=CCOc1ccc(C[C@H](N)C(=O)NC[C@H]2O[C@@H](n3cc(C)c(=O)[nH]c3=O)C[C@@H]2O)cc1,4,11,-4,.,9,-50
CN(C)c1ccc(Cc2cc3c(O)ccc(O)c3cc(Cc3ccc(N(C)C)cc3)c2=O)cc1,17,1,25,37,48*,-8
COc1ccc(C[C@H]2CN3C(=NC[C@H]3Cc3ccccc3)N2CCNC(=O)c2ccc(C)c(Br)c2)cc1,13,-9,95*,58,5,33
Cc1ccc(OCC(O)Cn2c(=N)n(Cc3ccccc3)c3ccccc32)cc1 (stereo not given),81*,-21,108*,39,-1,7
CCN(CC)CCCN(C(=O)c1ccco1)c1nc(-c2ccc(C)cc2)cs1,-49,-15,57*,0,10,21
CCCCCCCCNS(=O)(=O)CCNCc1ccc(OC)cc1,-6,-19,61*,-3,13,11
CCOc1ccc(C(=O)Nc2sc3c(c2C(=O)OC)CC(C)(C)NC3(C)C)cc1,14,-40,79*,28,2,30
CC(NC(=O)Cc1ccc(S(=O)(=O)N2CCOCC2)s1)c1ccc(Cl)c(Cl)c1 (stereo not given),4,-6,22,-7,14,-1
COc1ccc(NC(=O)C(=O)NCCC2CCCCN2S(=O)(=O)c2ccccc2)cc1 (stereo not given),-37,-5,33,30,18,26
COC(=O)CS(=O)(=O)c1nnc([C@H](Cc2ccccc2)NC(=O)OC(C)(C)C)o1,96*,-12,104*,79*,45*,66*
CCOC(=O)c1c2c3c(cccc3n(C)c1=O)C(=O)c1ccccc1-2,1,-13,36,-12,-2,-38
NC(=S)N=Nc1c(O)n(Cc2ccc(Br)cc2)c2ccccc12,11,-52*,18,30,35,42
O=[N+]([O-])c1ccc(-c2cnc3ccccc3n2)cc1,-81,-1,-207,-60,-225,-16
CC(/C=N/NC(=O)CSc1nc(C)cc(C)n1)=C\c1ccccc1,8,28,-6,-14,2,-24
COc1ccc(OC)c(S(=O)(=O)NC2CCSc3ccccc32)c1 (stereo not given),-26,6,13,2,-2,1
Cc1cc(C)c2nc(NNC(=O)c3ccc(S(=O)(=O)N4CCc5ccccc5C4)cc3)sc2c1,93*,-21,75*,78*,2,13
COCCCNC(=O)c1ccc(Cn2c(=O)c3ccccc3n(Cc3ccccc3C)c2=O)cc1,12,-3,34,4,13,7
CC1CCc2nc(NC(=O)Cc3cccs3)sc2C1 (stereo not given),-68,-8,-352,-126,-290,17
CCCCCCN1C[C@H](n2cc(-c3ccc(F)cc3)nn2)[C@@H](O)C[C@@H]1c1ccccc1,6,-4,2,.,-14,4
O=c1[nH]c2cccnc2n1Cc1ccccc1,-5,-4,8,-3,8,3
SMILES,Shn3 inh set2,KKLEB cytotox,Peg3 prom inh,TRPM1 prom inh,HIF-2a block,CF NFkB inh
O=C(NC(c1ccccc1)c1ccsc1)C1CCN(CCOc2ccc(Cl)cc2Cl)CC1 (stereo not given),-10,-31,54*,.,-13,8
c1ccc(COc2ncnc3c2ncn3CCCN2CCN(Cc3cccc4ccccc34)CC2)cc1,71,-8,101*,.,-21,1
CNC(=O)c1c(NC(=O)c2ccc(S(=O)(=O)N3CCCCC3)cc2)sc2c1CCN(C(C)C)C2,7,-18,-9,-11,5,14
COc1ccc(-n2nc(C(=O)NCC(=O)NCCCN3CCOCC3)c3ccccc3c2=O)cc1OC,-5,-76*,0,-10,4,13
CCCc1nc2ccc(C)cn2c1Cc1ccc(C)cc1,-9,-9,-331,.,-228,8
NC(=S)N=Nc1c(O)n(Cc2ccc(F)cc2)c2ccccc12,0,-21,16,4,7,-1
CC(C)CC(N)c1csc(NC(=O)Nc2ccccc2Cc2ccccc2)n1 (stereo not given),31,-9,86*,.,-3,-2
N#CC1(NC(=O)CN2C(=O)c3ccc([N+](=O)[O-])cc3C2=O)CCCCC1,-12,-6,3,-7,6,8
O=C(N/N=C/c1ccc(Cl)c([N+](=O)[O-])c1)c1cc(-c2ccccc2)nc2ccccc12,3,-27,108*,1,-319,12
COc1ccc2cc(/C=N/NC(=O)CN(c3ccccc3C)S(=O)(=O)c3ccccc3)c(Cl)nc2c1,6,-2,1,7,10,-8
COc1ccc(S(=O)(=O)N(C)C)cc1NC(=O)COC(=O)Cn1cnc2ccccc2c1=O,-3,-4,5,-4,-6,22
CCc1ccc(OCC(=O)O/N=C(\N)c2ccccn2)cc1,.,-24,-345,.,-258,19
CCOC(=O)N1CCC(N2CCCC(C(=O)c3ccc4cc(OC)ccc4c3)C2)CC1 (stereo not given),14,-2,25,-16,16,10
C[C@@H]1CN([C@H](C)CO)C(=O)CCCn2nncc2CO[C@H]1CN(C)C(=O)C1CCCCC1,6,10,-17,.,14,2
COc1ccc(N2CCN(C(=O)CSc3nnc(NC(=O)C4CC4)s3)CC2)cc1,-19,3,18,-3,15,4
O=C(Cc1ccccc1)N/N=C/c1cc(Br)cc(Br)c1O,25,-13,54*,20,14,17
COc1ccc(-c2cc3nc(-c4ccccc4)cc(N4CCN(C(=O)c5ccoc5)CC4)n3n2)cc1,0,4,55*,.,-9,-4
Cc1sc(NC(=O)CCCC(=O)O)c(C(N)=O)c1-c1ccccc1,36,-4,-74,41,78*,15
CSc1ncccc1C(=O)Nc1nc2ccc(Oc3ccccc3)cc2s1,-24,-8,-73,-60,-196,5
CCOC(=O)c1ccc(NC(=O)c2nc[nH]c2C(=O)NCCCCCNC(=O)OC(C)(C)C)cc1,0,-16,70*,6,-1,20
O=C1CCC(C(=O)OCC(=O)c2ccccc2)N1 (stereo not given),23,-6,-8,0,9,7
O=C(Nc1ccccc1N1CCN(C(=O)c2ccccc2)CC1)c1ccc([N+](=O)[O-])o1,-24,-3,42,62*,-8,-25
